This note sets out measurements from the supplement of paper PMC6555819.

The test system of this experiment is PXR:RXRa (NR concentration 270 nM, RXRa partner concentration 90 nM). Nature of the experiment: PBM binding z-score (relative to random genomic background probes); higher = stronger binding; sequences stand for … in GC…GCGATTGACAGCGTAGAATGAAGG
Put shortly:
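Probes were double-stranded and carried 34-nt variable regions with direct-repeat seeds, single-nucleotide variants, half-site ablations and random human genomic background sequences, printed on custom Agilent 4×180K protein-binding microarrays. Arrays were incubated 1 h with ligand-free nuclear receptor dimers in PBS pH 7.4, 2% milk, 0.02% Triton X-100, 1 mM DTT, 0.2 mg/mL BSA and 0.4 mg/ml salmon testes DNA. Antibodies against each partner (one per run) detected binding, and scanned fluorescence was regression-normalized. Binding z-scores use the random background probes as reference.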
On to CCTTGCGGGTCACGAGGTTATAGCACGACGAGCG, for which the PBM binding z-score turned out to be 4.41.

As for TCGAGTAGGTTACCAATGGGGCTTTCAGCTTTCT, the PBM binding z-score is -0.0679.

In turn, CGTCCAAGGACAAGGTCAGTGAAAGAGACTCGAA came in with a PBM binding z-score of 1.61.

For the sequence ATCTCTAGGTAAGACTCAGTTCAGAGAAGAACGC, the PBM binding z-score was determined as 0.856.

TCTTGTAGATCAACAGGAGGTTAAGAAAGATCGA showed a PBM binding z-score of 0.753.

CCAGACAGGTGAGAAGGTAACTCAACCTCGATTA registered a PBM binding z-score of 0.207.

As to CTACCAAGGTGAGCAAGGTCGTTGATTACTATTC, the PBM binding z-score was 1.79.

AGTCAAAGTACACTAGGTAACGTAAGATTCAGCT registered a PBM binding z-score of -0.253.

CGAACTAGGTCAGAAAAGGACAGTGAAGGATGAT yielded a PBM binding z-score of 1.17.

In turn, TCATATAGGTAAATGCTAGCTGAAAGTCCGATCT gave a PBM binding z-score of 0.592.

With TTACTAAGGTGAGCTGAGGTCGTTGATCCAACTC, the PBM binding z-score is 5.17.

As for ACTAGCAGGCCAAGTTTGGGTTACTCAAACAAAG, the PBM binding z-score was -0.324.

TTACCAAGGTGAGCTGAGGACGTTGATCCAACTC yielded a PBM binding z-score of 2.25.

ATCTCTAGGTAAAAGTTCAATGAATCCCGAGGAT displayed a PBM binding z-score of 3.09.

Sequence GTACCAAGGTGAATGGGTCGTTGATGAGTAGGCG had a PBM binding z-score of 0.325.

Sequence CAGCCTAGGTCAGGGCCAGTATCGGAGGAACGTT yielded a PBM binding z-score of 0.107.

CAAACTAGGTCAGGAGGTCAAAGTCCGCTTCCCG returned a PBM binding z-score of 5.16.

Consider TAGCCTAGGTCATTCGGGCCAGTATAGTGTCGGC, for which the PBM binding z-score was 2.11.

For ACAGACAGGCGAGTGAAGGTAACTCAGCTGGACG, the PBM binding z-score was -0.279.

The sequence GGAACCAGGGCATTCGAGTTGATAGCATGGCGAT yielded a PBM binding z-score of 2.12.

ATATGTAGGTTATCGGGTCAGTCAGTTTGCGCAT came in with a PBM binding z-score of 2.53.

For CCTTACGGGTCACTGACAGGTTATATCATTTGGA, the PBM binding z-score worked out at 3.69.

Sequence GCTCGGAGGACAAGGTCAAAGCTTTGTCCGTAGA showed a PBM binding z-score of 3.51.

The sequence GCTAGTTGGTCAGTAAAAGGCCACACACCGGTCG came in with a PBM binding z-score of -0.0291.

For CCTTACGGGTCACTGACCGGTTATAGCATTTGGA, the PBM binding z-score worked out at 2.93.

CCTACTGGGCCACGAAGGGTCATTGATTCAGTGA yielded a PBM binding z-score of 3.23.

As to AGAATGAGGGCACGCTGAGTTGATAGCAGAGTAG, the PBM binding z-score was 1.48.

GCTAACAGGCCATTTGGGTCACTCAATGACGGGC returned a PBM binding z-score of 0.795.

In the case of TCGAGTAGGTTAGCGGCATTCAGAATGGCGTCGA, the PBM binding z-score was -0.724.

In the case of TATACAGGGTTAAAGGCCAGAGTACGAATGTCGA, the PBM binding z-score was found to be 1.82.

CGAACTAGGTCTTCCAGGACAGTGAATACATTGA: the PBM binding z-score is -0.421.

In the case of TTACCAAGGTGAGCTGAAGTCGTTGATCCAACTC, the PBM binding z-score was -0.181.

For CGTGCAAGGTCAAGGTCAGTGAAAGAGACTCGAA, the PBM binding z-score worked out at 4.99.

Take CCGAGTAGGTTATGGGGCAATCAGGCAACGGTGA: the PBM binding z-score was 0.118.

With GCAGACGGGTGAAACGCAGGTAACTCAGGGTGGC, the PBM binding z-score is -0.244.

The sequence TATAGAGGGTCAAAGGCCAGAGTACGAATGTCGA registered a PBM binding z-score of 3.62.

Sequence GATACAGGGTCAGCTATAGGCCAGAGTATGGAAA showed a PBM binding z-score of 2.14.

For ATCTCTAGGTAAGACTCAGTTCAGGGAAGAACGC, the PBM binding z-score worked out at 1.19.

Sequence AATACAGGGTCATCGTAGGCCTGAGTACGCACAG showed a PBM binding z-score of 4.23.

In turn, TCTTGTAGATCACAGGTTAAGAAAGCCGAAGCCT returned a PBM binding z-score of 0.186.
